According to the supplement of paper PMC8728848:
Many of the other results were omitted from the sample, so the strongest signals are more common in it than they were.

What was measured:
Test in all cases: glycan array binding signal (z-score within array); higher = stronger binding
Conditions in all cases: glycan notation: IUPAC condensed, linker removed
Fuc(a1-2)Gal = target: Fuc(a1-2)Gal
Procedure, shortened: (§1)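 The Consortium for Functional Glycomics database supplied 3228 glycan arrays, of which those lacking an available protein sequence were dropped. The binding signal, a within-array Z-score, was averaged across arrays of the same protein sequence and across linkers. Negative scores can be read as non-binding.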

Fuc(a1-2)Gal(b1-3)GlcNAc = target: Fuc(a1-2)Gal(b1-3)GlcNAc
Procedure, shortened: as §1

Fuc(a1-2)Gal(b1-4)Glc6S = target: Fuc(a1-2)Gal(b1-4)Glc6S
Procedure, shortened: as §1

[1] = target: Fuc(a1-2)Gal(b1-4)[Fuc(a1-3)]GlcNAc(b1-2)Man(a1-3)[Fuc(a1-2)Gal(b1-4)[Fuc(a1-3)]GlcNAc(b1-2)Man(a1-6)]Man(b1-4)GlcNAc(b1-4)[Fuc(a1-6)]GlcNAc
Procedure, shortened: as §1

[2] = target: Fuc(a1-2)Gal6S(b1-3)GlcNAc
Procedure, shortened: as §1

[3] = target: Fuc(a1-2)[GalNAc(a1-3)]Gal(b1-4)GlcNAc
Procedure, shortened: as §1

[4] = target: Fuc(a1-2)[GalNAc(a1-3)]Gal(b1-4)GlcNAc(b1-2)Man(a1-3)[Fuc(a1-2)[GalNAc(a1-3)]Gal(b1-4)GlcNAc(b1-2)Man(a1-6)]Man(b1-4)GlcNAc(b1-4)[Fuc(a1-6)]GlcNAc
Procedure, shortened: as §1

[5] = target: Fuc(a1-3)[Gal(b1-4)]GlcNAc(b1-6)GalNAc
Procedure, shortened: as §1

[6] = target: Gal(a1-3)Gal(b1-3)GlcNAc(b1-3)GalNAc
Procedure, shortened: as §1

[7] = target: Gal(a1-4)Gal(b1-3)GlcNAc(b1-2)Man(a1-3)[Gal(a1-4)Gal(b1-3)GlcNAc(b1-2)Man(a1-6)]Man(b1-4)GlcNAc(b1-4)GlcNAc
Procedure, shortened: as §1

[8] = target: Gal(b1-3)GlcNAc(b1-2)Man(a1-3)[Gal(b1-3)GlcNAc(b1-2)Man(a1-6)]Man(b1-4)GlcNAc(b1-4)[Fuc(a1-6)]GlcNAc
Procedure, shortened: as §1

[9] = target: Gal(b1-3)GlcNAc(b1-6)[Gal(b1-3)]GalNAc
Procedure, shortened: as §1

[10] = target: Gal(b1-4)GalNAc(a1-3)[Fuc(a1-2)]Gal(b1-4)GlcNAc
Procedure, shortened: as §1

Gal(b1-4)GlcNAc(b1-2)Man = target: Gal(b1-4)GlcNAc(b1-2)Man
Procedure, shortened: as §1

[11] = target: Gal(b1-4)GlcNAc(b1-2)Man(a1-3)[Man(a1-6)]Man(b1-4)GlcNAc(b1-4)GlcNAc
Procedure, shortened: as §1

[12] = target: Gal(b1-4)GlcNAc(b1-3)Gal(b1-3)GlcNAc
Procedure, shortened: as §1

[13] = target: Gal(b1-4)GlcNAc(b1-3)Gal(b1-4)GlcNAc(b1-3)Gal(b1-4)GlcNAc(b1-2)[Gal(b1-4)GlcNAc(b1-3)Gal(b1-4)GlcNAc(b1-3)Gal(b1-4)GlcNAc(b1-6)]Man(a1-6)[Gal(b1-4)GlcNAc(b1-3)Gal(b1-4)GlcNAc(b1-3)Gal(b1-4)GlcNAc(b1-2)Man(a1-3)]Man(b1-4)GlcNAc(b1-4)[Fuc(a1-6)]GlcNAc
Procedure, shortened: as §1

[14] = target: Gal(b1-4)GlcNAc(b1-3)Gal(b1-4)GlcNAc(b1-3)Gal(b1-4)GlcNAc(b1-3)Gal(b1-4)GlcNAc(b1-2)[Gal(b1-4)GlcNAc(b1-3)Gal(b1-4)GlcNAc(b1-3)Gal(b1-4)GlcNAc(b1-3)Gal(b1-4)GlcNAc(b1-6)]Man(a1-6)[Gal(b1-4)GlcNAc(b1-3)Gal(b1-4)GlcNAc(b1-3)Gal(b1-4)GlcNAc(b1-3)Gal(b1-4)GlcNAc(b1-2)Man(a1-3)]Man(b1-4)GlcNAc(b1-4)[Fuc(a1-6)]GlcNAc
Procedure, shortened: as §1

[15] = target: Gal(b1-4)GlcNAc(b1-3)Gal(b1-4)GlcNAc(b1-3)Gal(b1-4)GlcNAc(b1-3)Gal(b1-4)GlcNAc(b1-3)Gal(b1-4)GlcNAc(b1-2)[Gal(b1-4)GlcNAc(b1-3)Gal(b1-4)GlcNAc(b1-3)Gal(b1-4)GlcNAc(b1-3)Gal(b1-4)GlcNAc(b1-3)Gal(b1-4)GlcNAc(b1-6)]Man(a1-6)[Gal(b1-4)GlcNAc(b1-3)Gal(b1-4)GlcNAc(b1-3)Gal(b1-4)GlcNAc(b1-3)Gal(b1-4)GlcNAc(b1-3)Gal(b1-4)GlcNAc(b1-2)Man(a1-3)]Man(b1-4)GlcNAc(b1-4)[Fuc(a1-6)]GlcNAc
Procedure, shortened: as §1

[16] = target: Gal(b1-4)GlcNAc(b1-3)Gal(b1-4)[Fuc(a1-3)]GlcNAc(b1-3)Gal(b1-4)[Fuc(a1-3)]GlcNAc
Procedure, shortened: as §1

[17] = target: Gal(b1-4)GlcNAc(b1-3)[Gal(b1-4)GlcNAc(b1-6)]Gal(b1-4)GlcNAc
Procedure, shortened: as §1

[18] = target: Gal(b1-4)GlcNAc(b1-6)[Gal(b1-4)GlcNAc(b1-3)]GalNAc
Procedure, shortened: as §1

[19] = target: Gal3S(b1-3)[Fuc(a1-4)]GlcNAc
Procedure, shortened: as §1

Gal3S6S(b1-4)GlcNAc6S = target: Gal3S6S(b1-4)GlcNAc6S
Procedure, shortened: as §1

Gal4S6S(b1-4)GlcNAc = target: Gal4S6S(b1-4)GlcNAc
Procedure, shortened: as §1

Gal6P(b1-4)GlcNAc = target: Gal6P(b1-4)GlcNAc
Procedure, shortened: as §1

[20] = target: GlcNAc(b1-2)Gal(b1-3)GalNAc
Procedure, shortened: as §1

[21] = target: GlcNAc(b1-2)[GlcNAc(b1-4)]Man(a1-3)[GlcNAc(b1-2)Man(a1-6)]Man(b1-4)GlcNAc(b1-4)GlcNAc
Procedure, shortened: as §1

[22] = target: GlcNAc(b1-3)Gal(b1-4)GlcNAc(b1-3)Gal(b1-4)GlcNAc(b1-3)Gal(b1-4)GlcNAc(b1-2)[GlcNAc(b1-3)Gal(b1-4)GlcNAc(b1-3)Gal(b1-4)GlcNAc(b1-3)Gal(b1-4)GlcNAc(b1-6)]Man(a1-6)[GlcNAc(b1-3)Gal(b1-4)GlcNAc(b1-3)Gal(b1-4)GlcNAc(b1-3)Gal(b1-4)GlcNAc(b1-2)Man(a1-3)]Man(b1-4)GlcNAc(b1-4)[Fuc(a1-6)]GlcNAc
Procedure, shortened: as §1

GlcNAc(b1-3)Man = target: GlcNAc(b1-3)Man
Procedure, shortened: as §1

B1: Cp ZmpB (Clostridium perfringens), Q0TR08 (protein)
chain: MNKRKIAAIILATMITNLSATTIDVLAQELNTKNNSKVEVSHDDESHQARVSKFDLYNSDKLDAYNQEFQVSRSNIKSINNNGGKYNSSTIDKAIDGNLETHWETGKPNDANFTNEVVVTFNEITNIDRIVYSARRDSARGKGFAKEFEIYASLKDEGDDFNLVSSGEYTESTRDLVEIKFNPTDFKRLKFKFKKADQNWASAAEFMFYKEDKLNEKFNGLFTDSSMNKVSEEFNTLEKLNAFENELKDHPIYDLYKEGLNNARAILTETSENPTKATLGQITYNLNDDYNNQYRMPYKNIKAIKNNGRHYAAQNIEKAIDNDVNTYWETGTLNSSSFNNEVEVEFNDLVTLDRIVYGSRQSDLKGFAEEVYIYASRTSKGDTYKLVATGAHEATKGLVEAKFEPTEFKRVKFKFKKSKQNSATLNELMFYKPDEVYSSIPKLFTDGTMSELSEEFNSLEKINAFKEKAKNHPLYNDFNETIELAESLISNPRKEDVLELEMRGDSISEAKKRKVWNFQDWQITGLSARAGDKITVYVDVAEGDPTPTLLYKQSLTQHGGATSFQLKPGKNEITIPEINYESNGIPKDVIQGGDLFFTNYKSDSQKRAPKVRIEGASKYPVFILGKSDENEVMKELEAYVEKIKAEPKTTPNIFAVSSNKSLEFVQATYALDWYKKNNKTPKYTAEQWDQYIADAMGFWGFDNSKDVNSDFNFRIMPMVKNLSGGAFMNAGNGVIGIRPGNQDAILAANKGWGVAHELGHNFDTGGRTIVEVTNNMMPLFFESKYKTKTRITDQNIWENNTYPKVGLDDYSNNELYNKADSTHLAQLAPLWQLYLYDNTFYGKFERQFRERDFGNKNREDIYKSWVVAASDAMELDLTEFFARHGIRVDDKVKEDLAKYPKPDKKIYYLNDLAMNYKGDGFTENAKVSVSTSGSNGNIKLSFSVDDENKDNILGYEIRRDGKYVGFTSNDSFVDTKSNLDEDGVYVVTPYDRKLNTLNPIEVNALQPTLSVNPVITLALGEEFNEEEYIVAKDIKGNSLSESVKVKSSNVNTSKVGEYEVLYSLEDSKGNEYTKTSKVNVVSRKEYMSDLTPKQSSNGWGTVRKDKSISGGVIGLTRDGDFVDYNKGLGLHSNAEYVYDLEGKDYDYFESYVGVDKAMSSRPASSVIFKVLVDGEEKFNSGVMRSTTPQKYVKVDVKNAKELKLIVNDAGDGDSSDHASFGDAKLATLSSKPIIKGENLAYSMDEKVDLMKGITATDIEDGNITSKVQIKSSDFVEGKSGIFTVVYSVTDSDGLTSECSRTIAVTDKETQLSDLNWKSATIGSGSVRKDRAVSGNQIRLLNEDNSVETFAKGIGTHSYSEIVYNSEGYDIFDTWVGIDRHVADKKVSSVKFKVYVDGELKAETDVMRIDTPKKRLVVDVRNSKEIKLVVDVADNGNNWDHADWADAKFRNLAEYDASELNKAIEEAKKLDLNNYTEESSEALKNAISKGEEALLSKDKETINSALEELNKEMNSLVKVDLNAVINIPDKYLLKSIQNQLNKTGDITLGDMYSLTTLTLSGVEDLTGLENAKNLETLNMDYNEVKDLRPLSKLKKLNTLNAQEQFIAAGELKPSNGKVIGDSKVYNREGKNVAKTIRVVDKNGNTILEQDAKDEFTINTKDLSSGLYGVHVLFEDEGFSGVMFYLFNV
- glycan array binding signal (z-score) (Fuc(a1-2)Gal): 22.4
- glycan array binding signal (z-score) (Fuc(a1-2)Gal(b1-3)GlcNAc): -0.148
- glycan array binding signal (z-score) (Fuc(a1-2)Gal(b1-4)Glc6S): -0.219
- glycan array binding signal (z-score) [1]: -0.251
- glycan array binding signal (z-score) [2]: -0.122
- glycan array binding signal (z-score) [3]: -0.068
- glycan array binding signal (z-score) [4]: -0.353
- glycan array binding signal (z-score) [5]: -0.181
- glycan array binding signal (z-score) [6]: -0.001
- glycan array binding signal (z-score) [7]: -0.252
- glycan array binding signal (z-score) [8]: -0.193
- glycan array binding signal (z-score) [9]: 0.823
- glycan array binding signal (z-score) [10]: 0.022
- glycan array binding signal (z-score) (Gal(b1-4)GlcNAc(b1-2)Man): 0.161
- glycan array binding signal (z-score) [11]: -0.033
- glycan array binding signal (z-score) [12]: 1.39
- glycan array binding signal (z-score) [13]: -0.102
- glycan array binding signal (z-score) [14]: -0.093
- glycan array binding signal (z-score) [15]: 3.56
- glycan array binding signal (z-score) [16]: -0.332
- glycan array binding signal (z-score) [17]: -0.301
- glycan array binding signal (z-score) [18]: 0.086
- glycan array binding signal (z-score) [19]: -0.055
- glycan array binding signal (z-score) (Gal3S6S(b1-4)GlcNAc6S): 1.17
- glycan array binding signal (z-score) (Gal4S6S(b1-4)GlcNAc): 0.461
- glycan array binding signal (z-score) (Gal6P(b1-4)GlcNAc): -0.373
- glycan array binding signal (z-score) [20]: 2.81
- glycan array binding signal (z-score) [21]: 1.11
- glycan array binding signal (z-score) [22]: -0.173
- glycan array binding signal (z-score) (GlcNAc(b1-3)Man): 0.057
